GPR151 ag: activates the human receptor GPR151; Q8TDV0; PathHunter beta-arrestin GPR151 cells, luminescence; activation, % at 11.2 µM; 1% of 650,000 active; AID 1508602; in the data active = activation above about 4.9%
MITF inh: blocks human microphthalmia-associated transcription factor. O75030. AlphaScreen MITF homodimerization, bead proximity signal. inhibition, % at 2.6 µM. 0.91% of 650,000 active. AID 1259374; in the data active = inhibition above about 50%
FBW7 activator: activators of human E3 ligase FBW7. Q969H0. AlphaScreen FBW7–phospho-cyclin E peptide binding, activator screen. normalized activity (activation), % at 26.1 µM. 0.13% of 650,000 active. AID 1259310; in the data active = normalized activity above about 1.9%;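 also: purified mutant Fbw7 with reduced substrate affinity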
Target sequence (Q969H0 whole entry, looked up): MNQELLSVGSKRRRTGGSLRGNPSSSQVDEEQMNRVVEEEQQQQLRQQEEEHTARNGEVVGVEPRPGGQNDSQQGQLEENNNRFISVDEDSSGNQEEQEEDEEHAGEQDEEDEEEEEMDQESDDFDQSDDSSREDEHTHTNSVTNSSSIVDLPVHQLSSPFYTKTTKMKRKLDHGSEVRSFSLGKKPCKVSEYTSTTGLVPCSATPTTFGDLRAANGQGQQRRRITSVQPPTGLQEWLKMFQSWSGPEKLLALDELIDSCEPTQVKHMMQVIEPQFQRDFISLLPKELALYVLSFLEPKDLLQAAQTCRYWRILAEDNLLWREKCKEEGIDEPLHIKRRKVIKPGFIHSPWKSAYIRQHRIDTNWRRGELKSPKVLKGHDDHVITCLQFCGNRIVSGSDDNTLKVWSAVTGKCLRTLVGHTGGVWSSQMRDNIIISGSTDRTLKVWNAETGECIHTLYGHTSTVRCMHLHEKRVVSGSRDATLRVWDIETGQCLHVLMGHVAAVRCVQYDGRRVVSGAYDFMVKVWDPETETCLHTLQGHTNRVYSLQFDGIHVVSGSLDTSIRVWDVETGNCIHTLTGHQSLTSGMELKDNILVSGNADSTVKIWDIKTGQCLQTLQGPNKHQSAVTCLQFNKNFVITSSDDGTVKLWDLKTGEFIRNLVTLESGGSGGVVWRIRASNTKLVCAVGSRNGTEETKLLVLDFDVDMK
TEAD-YAP block: TEAD-YAP interaction inhibition; HEK-TIYL cells, TEAD-Gal4/YAP UAS-luciferase luminescence; AID 1259422; 1.4% of 640,000 active; inhibition, % at 9.12 µM; in the data active = inhibition above about 32%
MITF inh conf: confirmation of human MITF inhibitors; AID 1259372; 16% of 4,700 active; shares compounds with MITF inh; AlphaScreen MITF homodimerization, biotin/His-MITF beads; inhibition, % at 2.6 µM;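 active = inhibition above a cutoff derived from the DMSO control wells, cut at about 28% in these data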;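 also: inhibitors lower the bead chemiluminescence by keeping MITF from dimerizing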
AS interf DR: optically interferes with AlphaScreen signal in dose response; shares compounds with MITF inh; AlphaScreen optical interference counterscreen, cell-free; IC50, µM; 6% of 480 active; AID 1259373; call rule not given here
AS interf ctr: counter-screen: compounds optically interfering with AlphaScreen | AID 1259376 | LysRS AlphaScreen counterscreen, signal interference, triplicate | 7.6% of 4,700 active | shares compounds with MITF inh | inhibition, % at 2.6 µM;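 active = inhibition above a cutoff derived from the DMSO control wells, cut at about 30% in these data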
Numbers stand for hits; . = inactive; / = no result shown; ! = not active in a repeat. Compounds with a hit are over-represented: about 3.5% of the library has one in this group of screens.

SMILES	GPR151 ag	MITF inh	FBW7 activator	TEAD-YAP block	MITF inh conf	AS interf ctr	others
O=c1c(O)c(-c2ccc(O)cc2O)oc2cc(O)cc(O)c12	.	67.3!	.	.	42.7	.	AS interf DR=.
Cc1ccc2nc(-c3nonc3N)[nH]c2c1	.	.	.	.	/	/
O=S(=O)(c1cccc(F)c1)N1CCCCCC1	.	.	.	.	/	/
COc1ccc(OC)c(-n2cnc3cc(C(=O)NCc4ccco4)ccc32)c1	.	74.8	.	.	.	.
c1ccc(-c2cc(NC3CC3)nc(-c3cccnc3)n2)cc1	.	.	.	.	/	/
CCOC(=O)CN(C)Cc1ccccc1Br	.	59	.	.	.	.
CN(CC(=O)Nc1c2c(nc3ccccc13)CCC2)Cc1ccccc1	.	71	.	.	.	.
Cn1c(CNC(=O)c2ccccc2F)nnc1SCC(=O)N1N=C(c2cccs2)CC1c1ccc(F)cc1 (stereo not drawn)	.	.	.	.	/	/
O=C(CNCc1ccc(Cl)cc1)Nc1ccccc1N1CCOCC1	.	61	.	.	.	.
OCCCNc1cc(-c2ccccn2)nc(-c2ccccc2)n1	.	.	.	.	/	/
CCCCCC(=O)NNC(=O)c1ccc(-c2ccccc2)cc1	.	76	.	.	.	.
COC(=O)Cc1cc(=O)n(-c2nc3ccccc3[nH]2)[nH]1	.	94.3	.	.	72.2	98.6
O=C(c1cccs1)N1CCN(Cc2ccccc2C(F)(F)F)CC1	.	70	.	.	.	.
O=C(NC(c1ccc(Cl)cc1)c1ccsc1)C1CCN(C(=O)c2ccoc2)CC1 (stereo not drawn)	.	.	.	.	/	/
O=C(NCCc1ccccc1)C(=S)Nc1ccccc1	.	.	.	.	/	/
CC(C)Oc1ccc(/C=N/NC(=O)C(=O)NC2CCCCC2)cc1	.	.	.	.	/	/
NC(=O)c1ccc(SCC(=O)O)c([N+](=O)[O-])c1	.	.	.	.	/	/
Cc1cc(Cl)cc(Br)c1OCCNCCN(C)C	.	53	.	.	.	.
O=C(CCl)Nc1ccccc1N1CCCCCC1	.	.	.	.	/	/
Cc1c(CNCc2ccc(F)cc2)c(C(=O)O)c(C)n1Cc1cccc(Cl)c1	.	.	.	.	/	/
CCN(CC)C(=O)N1CCC(NC(=O)C23CC4CC(CC(C4)C2)C3)CC1	.	.	.	.	/	/
O=C1NC(=O)/C(=C\c2ccc(O)cc2O)S1	.	83	.	.	81	.	AS interf DR=.
Cc1c(C(=O)Nc2ccc(Oc3ccc(Cl)cc3)cc2)sc2nc(C)n(C)c(=O)c12	.	.	.	.	/	/
O=C1N[C@@H](Cc2ccc(Cl)cc2)C(=O)N2CCN(C(=O)NCc3ccccc3)C[C@H]12	.	72.6	.	.	71.1	.	AS interf DR=.
CCN(C(=O)c1cnc2n(c1=O)CCS2)c1ccccc1	.	51.4	.	.	.	.
SMILES	GPR151 ag	MITF inh	FBW7 activator	TEAD-YAP block	MITF inh conf	AS interf ctr	others
N/C(=N\N=C\c1ccc2c(c1)OCO2)SC1CC(=O)N(c2ccc(C(=O)O)cc2)C1=O (stereo not drawn)	.	.	.	.	/	/
CC(C)[C@H]1CN(Cc2ccccc2F)CCN1C(=O)c1ccncc1	.	.	.	.	/	/
O=C(CNCc1ccc(F)cc1)Nc1ccccc1N1CCOCC1	.	63	.	.	.	.
NC(=O)C1CCN(C2=NS(=O)(=O)c3ccccc32)CC1	.	.	.	.	/	/
COc1cc2nc(Nc3nc4ccccc4n3C)nc(Nc3cc(OC)c(OC)c(OC)c3)c2cc1OC	.	.	.	.	/	/
CCOc1ccccc1N1CCN(C(=O)C2CCN(Cc3cccs3)CC2)CC1	.	51	.	.	.	.
CCOc1ccc(CN2CCN(S(=O)(=O)c3ccccc3[N+](=O)[O-])CC2)cc1OC	.	.	.	.	/	/
COc1cc(C=O)c(Br)c(Cl)c1O	.	.	.	.	/	/
Cc1ccc(C(C)(C)C)c(OCCN2CCN(C)CC2)c1	.	77.0	.	.	.	.
O=S(=O)(c1ccc2ccccc2c1)N1CCN(Cc2ccccc2F)CC1	.	54	.	.	.	.
O=C(CNCCc1ccccc1)NCc1ccc2c(c1)OCO2	.	73	.	.	.	.
COCCCN1C(=S)NC2c3cc(Br)ccc3OC1(C)C2C (stereo not drawn)	.	.	.	.	/	/
Cc1cc(Cl)ccc1OCCN1CCNCC1	.	73	.	.	.	.
N#C/C(=C\C=C\c1ccco1)C(N)=S	.	65	.	.	60	87
Cc1cc(-n2c(N)c(C(=O)Nc3ccc(F)cc3)sc2=S)ccc1Cl	.	.	.	.	/	/
O=C1CCSc2c1cccc2C(=O)Nc1ccccc1F	.	.	.	.	/	/
Cc1cccc(C)c1OCCOCCNCCN	.	55	.	.	.	.
C=C(C)CNC(=S)Nc1ccc(Br)cc1	.	.	.	.	/	/
COc1ccc(CCNCC(=O)Nc2ccccc2N2CCOCC2)cc1	.	60.1	.	.	.	.
Nc1nc(NCc2nc3ccccc3[nH]2)cc(-c2ccc(N3CCOCC3)nc2)n1	.	.	.	.	/	/
CCn1c(=N)c(C(=O)NCCc2ccccc2)cc2c(=O)n3cc(C)ccc3nc21	.	.	.	.	/	/
CC(=O)c1cccc(NS(=O)(=O)N2CCCCCC2)c1	.	.	.	.	/	/
CC(=O)n1c2c(c3ccccc31)OC(N)=C(C#N)C2c1cccc([N+](=O)[O-])c1 (stereo not drawn)	.	58	.	.	.	.
CCc1ccc(S(=O)(=O)Nc2cc(C)ccc2OC)cc1	.	.	.	.	/	/
O=C(c1ccc([N+](=O)[O-])cc1)N1CCN(Cc2ccccc2Br)CC1	.	58	.	.	.	.
SMILES	GPR151 ag	MITF inh	FBW7 activator	TEAD-YAP block	MITF inh conf	AS interf ctr	others
COc1ccc(CN2CCN(C(=O)CC(C)C)CC2)cc1Br	.	54	.	.	.	.
CCN1CCN(Cc2coc3ccccc3c2=O)CC1	.	82	.	.	42	.	AS interf DR=.
CC(NC(=O)c1cc2n(n1)C(C(F)(F)F)CC(c1ccc(Cl)c(Cl)c1)N2)c1ccccc1 (stereo not drawn)	.	.	.	.	/	/
Cc1cc(OCCOCCNCCN)cc(C)c1Cl	.	.	.	.	/	/
COc1cc(CN2CCCC(C(=O)N3CCCCCC3)C2)cc(OC)c1OC (stereo not drawn)	.	61.2	.	.	.	.
COc1ccccc1CN1CCCCCC1	.	.	.	.	/	/
CC(=O)c1ccc(NC(=O)Nc2ccc(C(F)(F)F)cc2)cc1	.	.	.	.	/	/

Screening data: PubChem BioAssay, The Scripps Research Institute Molecular Screening Center
